# Results: PubChem BioAssay (NCI)
# Where “and” joins values, the source holds several entries; their conditions need not be identical. Equal entries are not always repeated. About 83,000 compounds went through this panel and 20% of them were active in at least one assay; those are over-represented in the sample as a whole.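 Activity criterion: percent growth below 10, measured after cells in 96-well plates were exposed to a single compound concentration for 48 hours.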 Unmarked numbers belong to inactive results. Calls of active or inactive are those of the source.
# Legend:
# Test in all cases: NCI-60 one-dose screen, 48 h (100 = growth as untreated, 0 = no growth, -100 = all killed)
# Details in all cases: 10 µM unless noted
# HCT-15 colon = test system: HCT-15 colon
# HT29 colon = test system: HT29 colon
# U251 CNS = test system: U251 CNS
# PC-3 prostate = test system: PC-3 prostate
# UACC-62 melanoma = test system: UACC-62 melanoma
# SK-MEL-28 melanoma = test system: SK-MEL-28 melanoma
# SK-MEL-2 melanoma = test system: SK-MEL-2 melanoma
# EKVX NSCLC = test system: EKVX NSCLC
# SN12C renal = test system: SN12C renal
# UO-31 renal = test system: UO-31 renal
# TK-10 renal = test system: TK-10 renal
# ACHN renal = test system: ACHN renal
# A498 renal = test system: A498 renal
# MOLT-4 leukemia = test system: MOLT-4 leukemia
# SNB-19 CNS = test system: SNB-19 CNS
# CAKI-1 renal = test system: CAKI-1 renal
# CCRF-CEM leukemia = test system: CCRF-CEM leukemia
# SNB-75 CNS = test system: SNB-75 CNS
# LOX IMVI melanoma = test system: LOX IMVI melanoma
# SK-MEL-5 melanoma = test system: SK-MEL-5 melanoma
SMILES,growth (HCT-15 colon),growth (HT29 colon),growth (U251 CNS),growth (PC-3 prostate),growth (UACC-62 melanoma),growth (SK-MEL-28 melanoma),growth (SK-MEL-2 melanoma),growth (EKVX NSCLC),growth (SN12C renal),growth (UO-31 renal),growth (TK-10 renal),growth (ACHN renal),growth (A498 renal),growth (MOLT-4 leukemia),growth (SNB-19 CNS),growth (CAKI-1 renal),growth (CCRF-CEM leukemia),growth (SNB-75 CNS),growth (LOX IMVI melanoma),growth (SK-MEL-5 melanoma)
C/C=C1\SC(=S)NC1=O,98.9%,108%,96.2%,95.1%,97.8%,107%,111%,95.1%,101%,91.6%,98.4%,106%,108%,103%,,,,,,
O=C(CC1(O)C(=O)Nc2c(Cl)ccc(Cl)c21)c1ccc(Cl)cc1Cl (stereo not drawn),101%,90.3%,96.4%,81%,97.8%,109%,98.9%,85.2%,104%,86.2%,105%,107%,,106%,107%,93.8%,112%,,,
N[C@H](C(=O)O)[C@@H]1CC(Cl)=NO1,15.9% [20 µM],17.3% [20 µM],26.8% [20 µM],31% [20 µM],22.4% [20 µM],34.7% [20 µM],46.3% [20 µM],23.6% [20 µM],19.6% [20 µM],34.8% [20 µM],24.7% [20 µM],21.5% [20 µM],13.6% [20 µM],23.5% [20 µM],,18.3% [20 µM],19% [20 µM],27.3% [20 µM],13.2% [20 µM],
Oc1c(Cl)c2ccccc2c2ccccc12,112%,,113%,97.5%,107%,108%,96.9%,117%,98.5%,91.8%,84.8%,100%,122%,,99.1%,111%,112%,88.2%,98%,
OC(CNc1ccnc2cc(Cl)ccc12)CNc1ccnc2cc(Cl)ccc12,97%,,3.22% (active),69.7%,88.3%,-82.7% (active),104%,78.6%,37.9%,88.1%,87.5%,99%,76.9%,12%,,101%,-15.8% (active),31.8%,-79.2% (active),53.7%
CC1=CC(O)C2CC1C2(C)C (stereo not drawn),104% and 112%,,100% and 110%,94.9% and 86.4%,101% and 105%,107% and 115%,92.8%,97.7% and 104%,102% and 108%,93.8% and 73.6%,102% and 98.1%,103% and 118%,91% and 92.7%,91.9% and 93.3%,103% and 116%,,106% and 105%,,98% and 105%,103% and 104%
CC1SC(=S)N(c2ccc(Cl)cc2)C1=O (stereo not drawn),96.5% and 84.1%,,95.4% and 93.6%,97.7% and 74.3%,82.5% and 70.1%,210% and 104%,98.2%,87.8% and 89.7%,93% and 85.6%,78.9% and 73.9%,103% and 114%,86.8% and 73.4%,,83.6% and 86.9%,99.9% and 104%,,113% and 94.8%,88.8% and 83%,85.9% and 90.2%,
Cn1c2c(c3ccccc31)CCN1C[C@@H]3CCCC[C@H]3C[C@@H]21,9.14% (active),,19.8%,23%,18.4%,31.1%,-2.5% (active),26.3%,32.7%,22.9%,32.2%,30.4%,-5.89% (active),31.3%,,,25.2%,,,-16.1% (active)
O=C(Nc1cccc(Br)c1)Oc1ccc(Cl)c2cccnc12,10.9% [100 µM],,20.2% [100 µM],20.2% [100 µM],-30.4% [100 µM] (active),25% [100 µM],17% [100 µM],-18.3% [100 µM] (active),44.7% [100 µM],13.9% [100 µM],170% [100 µM],10.1% [100 µM],96.1% [100 µM],2% [100 µM] (active),27.8% [100 µM],47% [100 µM],10.7% [100 µM],3.16% [100 µM] (active),,9.3% [100 µM] (active)
O=C(/C=C/c1cccc(Cl)c1)c1ccccc1,56.7% and 62.8%,,75.9% and 45%,96% and 88.8%,81.5%,114% and 109%,109% and 100%,93.5%,92.3% and 81%,77.7% and 70%,84.8%,90.7% and 81.5%,,90.7% and 86.1%,,,74.1% and 63.7%,104% and 95.2%,60.5% and 20.8%,
CC1OC2CC(=O)OC2C2=C1C(=O)c1c(O)cccc1C2=O (stereo not drawn),-76.6% (active),,-44.8% (active),-35.3% (active),-89.4% (active),-93.5% (active),-61.2% (active),-53.3% (active),-94.9% (active),-90.7% (active),-96.2% (active),-97.4% (active),,-7.62% (active),,-82.5% (active),0.534% (active),-100% (active),-91.6% (active),
CC(C)(C)c1ccc(O)c(C2CCCCC2)c1,102%,,101%,95%,96.7%,110%,89%,115%,97.5%,104%,92.2%,103%,,-31.9% (active),122%,116%,47.9%,100%,,96.3%
CCC(c1cccc(O)c1)C(CC)c1cccc(O)c1 (stereo not drawn),49%,,45.5%,56.4%,30.1%,63.2%,71.8%,64.1%,68.5%,64.1%,80%,75.1%,70.8%,33.7%,71.2%,66.4%,49.8%,42.7%,57.8%,
N#CC1C(=O)SC2c3ccccc3C(=O)c3ccccc3C12 (stereo not drawn),111%,,92%,82.1%,89.2%,112%,98.5%,107%,101%,89.5%,99.5%,114%,105%,99.6%,99.4%,,95%,96.3%,95.3%,97.2%
CCC(CCCN(CC)CCc1ccccc1)OC(=O)c1cc(OC)c(OC)c(OC)c1 (stereo not drawn),89.8%,,90.8%,82.4%,90.7%,98.5%,95.6%,83.8%,90.2%,69.8%,72.6%,82.8%,60.2%,87.1%,92.3%,89.7%,98.6%,,,91.3%
O=[N+]([O-])c1ccc(N=Nc2ccc(O)cc2O)cc1,36.9%,,38.4%,32.1%,36.4%,44.2%,43.1%,58.8%,67.2%,58.5%,77.9%,55.5%,,36.7%,53.7%,56%,33.2%,70.3%,51.8%,43.3%
Cc1ccc2c(ccc3c[n+]4c5ccccc5ccc4n32)c1,79.6%,,-12.4% (active),8.46% (active),-48.9% (active),-28.1% (active),-19.8% (active),22.4%,5.27% (active),51%,58.6%,46.9%,,8.93% (active),2.91% (active),67.8%,19.2%,8.15% (active),22.5%,-81% (active)
CN(Cc1cnc2nc(N)nc(N)c2n1)c1ccc(C(=O)NC(CCC(=O)O)C(=O)O)cc1 (stereo not drawn),26.4%,,35.7%,62.1%,21.2%,62.2%,79.6%,70.9%,26.9%,9.25% (active),58.8%,26.8%,35.4%,24.4%,47.2%,22.2%,28.8%,59.6%,13.2%,23.3%
CC(=Nc1ccc(N(C)C)cc1)c1ccccc1,68.5%,,27.2%,37.8%,68%,65.4%,78.4%,58.6%,50.4%,55%,72.6%,59.8%,70.4%,66.7%,,79.8%,52.2%,86%,,54.6%
CCCCCCCCCCCCCCCCN(CC)CC,-90.2% (active),,-66.8% (active),0.915% (active),-86.6% (active),-91% (active),-79.9% (active),-88.5% (active),-83.5% (active),-69.3% (active),-89.4% (active),-57.4% (active),107%,-71.2% (active),-87.9% (active),-81.9% (active),-13.4% (active),-22.6% (active),-100% (active),
O=C1NC(=O)/C(=C/C=C/c2ccccc2)S1,54.1%,,17.1%,87.5%,1.33% (active),84.6%,-6.31% (active),62.5%,50.6%,34.1%,91.8%,9.79% (active),69.7%,,28.3%,25.5%,,,,25%
Cc1ccc2nc(-[n+]3cc4ccccc4cc3C)ccc2c1,104%,,22.6%,17.5%,30.7%,43.1%,39.5%,62%,13.2%,88.8%,81.9%,103%,,44.7%,27.2%,103%,40%,34.5%,46.6%,-27.5% (active)
C1=C(c2ccccc2)C(c2ccc(OCCN3CCCCC3)cc2)Oc2ccccc21 (stereo not drawn),23.2%,,38.2%,60.6%,-41% (active),-51.2% (active),77.3%,69.1%,55.3%,56.7%,74.9%,71.5%,94%,47.1%,53.7%,30%,37.5%,56.5%,-76.9% (active),-95.5% (active)
NC(=S)N/N=C/c1ccc(Cl)s1,101%,,101%,101%,101%,108%,105%,76.6%,101%,100%,105%,109%,97.1%,99.2%,101%,98.1%,94.6%,108%,,97.2%
O=C(Nc1ccccc1)c1cc(Cl)ccc1O,64.1%,,59.1%,66.5%,34.1%,55.7%,-6.3% (active),88.2%,61.8%,49.7%,53.5%,57.3%,-4.6% (active),77.2%,41.3%,49.6%,68%,,,7.81% (active)
CC1OC(OC2C(OC3CCC4(C)C(CCC5(C)C4CC=C4C6CC(C)(C)CCC6(CO)C(O)CC45C)C3(C)C)OC(C(=O)O)C(OC3OC(COC4OC(CO)C(O)C(O)C4O)C(O)C(O)C3O)C2O)C(O)C(O)C1O (stereo not drawn),-47.8% (active),,-80.4% (active),-74.3% (active),-69.7% (active),-79% (active),-75.3% (active),-74.8% (active),-77.7% (active),-88.7% (active),-69.3% (active),-100% (active),-88% (active),-67% (active),,-95.3% (active),-26.3% (active),-84.1% (active),-69.9% (active),-94.3% (active)
Cc1cc(C(C)(CC(C)C)c2ccc(O)c(C)c2)ccc1O,85.5%,,94.3%,93.2%,71.1%,114%,104%,89.5%,85.6%,84.6%,141%,83.3%,101%,80.8%,109%,73.3%,92%,75.8%,97%,
